Results taken from the supplement of paper PMC11732987, “Enantioselective OTUD7B fragment discovery through chemoproteomics screening and high-throughput optimisation” (Communications Chemistry, 2025).

Assays:
Assay in all cases: log2 ratio of Biotin-Ahx-Ub-VS probe labelling (fragment/DMSO); higher = less target engagement (more negative = stronger competition), active = hit call of the paper (q ≤ 0.05, log2 ratio ≤ -1)
Conditions in all cases: compound concentration: 200 uM; treatment time: 3 h
[1] = target: USP9X (UniProt Q93008)
Procedure, shortened: (§1)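 In triplicate, 495 µg of HEK293T lysate per sample was incubated with fragment at 200 µM or vehicle for 3 h. Biotin-Ahx-Ub-VS was then added to 0.5 µM final for 1 h, and labelled DUBs were captured with NeutrAvidin, digested with LysC and trypsin, and measured by diaPASEF LC-MS/MS. Data are average log2 fragment/vehicle ratios by unpaired t-test from global-median-normalised Spectronaut label-free quantities, restricted to proteins with ≥2 unique peptides.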

[2] = target: UniProt O00487
Procedure, shortened: as §1

[3] = target: UniProt O00507
Procedure, shortened: as §1

[4] = target: UniProt P51784
Procedure, shortened: as §1

[5] = target: T1, UniProt Q5T2D3
T1 sequence (whole entry): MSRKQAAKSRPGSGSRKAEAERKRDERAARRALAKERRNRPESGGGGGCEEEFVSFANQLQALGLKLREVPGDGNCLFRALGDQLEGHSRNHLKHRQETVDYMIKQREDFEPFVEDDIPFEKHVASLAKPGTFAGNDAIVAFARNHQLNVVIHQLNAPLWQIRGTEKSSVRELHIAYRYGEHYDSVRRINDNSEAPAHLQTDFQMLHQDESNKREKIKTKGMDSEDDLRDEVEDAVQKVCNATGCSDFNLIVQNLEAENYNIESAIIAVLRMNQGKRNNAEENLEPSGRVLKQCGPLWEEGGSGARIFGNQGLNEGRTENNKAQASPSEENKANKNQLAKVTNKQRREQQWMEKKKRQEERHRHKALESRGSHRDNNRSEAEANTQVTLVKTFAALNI
Procedure, shortened: as §1

[6] = target: T2, UniProt Q8TE49
T2 sequence (whole entry): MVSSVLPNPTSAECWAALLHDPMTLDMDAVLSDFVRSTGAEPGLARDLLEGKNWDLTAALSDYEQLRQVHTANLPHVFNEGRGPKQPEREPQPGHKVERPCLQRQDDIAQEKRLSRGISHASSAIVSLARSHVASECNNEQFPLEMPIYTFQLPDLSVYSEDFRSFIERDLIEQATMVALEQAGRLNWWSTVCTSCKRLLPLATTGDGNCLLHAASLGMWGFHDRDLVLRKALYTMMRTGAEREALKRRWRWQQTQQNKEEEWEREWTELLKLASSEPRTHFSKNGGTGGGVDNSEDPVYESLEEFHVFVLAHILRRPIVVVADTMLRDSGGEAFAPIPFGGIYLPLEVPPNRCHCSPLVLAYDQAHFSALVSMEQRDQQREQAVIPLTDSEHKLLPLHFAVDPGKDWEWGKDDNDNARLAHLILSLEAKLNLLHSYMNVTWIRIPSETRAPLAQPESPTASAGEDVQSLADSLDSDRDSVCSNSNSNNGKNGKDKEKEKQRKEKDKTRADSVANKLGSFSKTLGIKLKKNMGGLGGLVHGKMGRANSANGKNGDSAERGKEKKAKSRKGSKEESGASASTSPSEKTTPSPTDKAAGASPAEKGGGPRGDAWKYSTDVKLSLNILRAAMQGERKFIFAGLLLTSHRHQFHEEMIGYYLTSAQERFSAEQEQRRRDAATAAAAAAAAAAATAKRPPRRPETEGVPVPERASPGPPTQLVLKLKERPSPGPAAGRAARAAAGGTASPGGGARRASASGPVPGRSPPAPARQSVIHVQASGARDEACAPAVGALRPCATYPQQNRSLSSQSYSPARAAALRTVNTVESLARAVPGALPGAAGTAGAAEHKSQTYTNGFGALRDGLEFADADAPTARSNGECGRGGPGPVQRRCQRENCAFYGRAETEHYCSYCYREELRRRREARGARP
Procedure, shortened: as §1

[7] = target: T3, UniProt Q9P2H5
T3 sequence (whole entry): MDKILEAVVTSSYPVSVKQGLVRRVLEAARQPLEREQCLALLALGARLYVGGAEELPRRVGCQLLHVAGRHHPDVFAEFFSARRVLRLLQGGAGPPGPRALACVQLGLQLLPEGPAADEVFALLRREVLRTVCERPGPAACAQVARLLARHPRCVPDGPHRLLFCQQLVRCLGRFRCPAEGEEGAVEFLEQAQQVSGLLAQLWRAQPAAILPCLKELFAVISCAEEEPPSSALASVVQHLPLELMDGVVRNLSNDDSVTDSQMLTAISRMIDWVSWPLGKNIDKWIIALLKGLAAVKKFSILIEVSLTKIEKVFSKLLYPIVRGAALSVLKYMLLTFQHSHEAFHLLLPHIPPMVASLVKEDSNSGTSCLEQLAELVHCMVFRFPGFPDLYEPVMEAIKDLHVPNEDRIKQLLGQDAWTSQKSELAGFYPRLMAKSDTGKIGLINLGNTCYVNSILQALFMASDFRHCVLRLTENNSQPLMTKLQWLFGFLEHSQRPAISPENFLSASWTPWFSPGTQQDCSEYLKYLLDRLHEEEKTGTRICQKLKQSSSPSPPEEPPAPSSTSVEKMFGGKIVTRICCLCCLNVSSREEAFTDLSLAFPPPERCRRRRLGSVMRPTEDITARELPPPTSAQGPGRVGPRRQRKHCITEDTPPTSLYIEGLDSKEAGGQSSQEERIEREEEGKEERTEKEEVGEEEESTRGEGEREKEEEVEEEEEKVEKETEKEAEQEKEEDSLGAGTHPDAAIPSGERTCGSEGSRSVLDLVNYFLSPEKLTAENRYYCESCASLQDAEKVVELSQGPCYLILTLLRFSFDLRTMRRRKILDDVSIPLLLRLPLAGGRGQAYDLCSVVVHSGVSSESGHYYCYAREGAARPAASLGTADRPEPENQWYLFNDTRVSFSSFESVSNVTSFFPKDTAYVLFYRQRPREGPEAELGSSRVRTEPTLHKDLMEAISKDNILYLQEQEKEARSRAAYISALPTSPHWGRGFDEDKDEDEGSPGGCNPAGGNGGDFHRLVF
Procedure, shortened: as §1

[8] = target: T4, UniProt Q9UGI0
T4 sequence (whole entry): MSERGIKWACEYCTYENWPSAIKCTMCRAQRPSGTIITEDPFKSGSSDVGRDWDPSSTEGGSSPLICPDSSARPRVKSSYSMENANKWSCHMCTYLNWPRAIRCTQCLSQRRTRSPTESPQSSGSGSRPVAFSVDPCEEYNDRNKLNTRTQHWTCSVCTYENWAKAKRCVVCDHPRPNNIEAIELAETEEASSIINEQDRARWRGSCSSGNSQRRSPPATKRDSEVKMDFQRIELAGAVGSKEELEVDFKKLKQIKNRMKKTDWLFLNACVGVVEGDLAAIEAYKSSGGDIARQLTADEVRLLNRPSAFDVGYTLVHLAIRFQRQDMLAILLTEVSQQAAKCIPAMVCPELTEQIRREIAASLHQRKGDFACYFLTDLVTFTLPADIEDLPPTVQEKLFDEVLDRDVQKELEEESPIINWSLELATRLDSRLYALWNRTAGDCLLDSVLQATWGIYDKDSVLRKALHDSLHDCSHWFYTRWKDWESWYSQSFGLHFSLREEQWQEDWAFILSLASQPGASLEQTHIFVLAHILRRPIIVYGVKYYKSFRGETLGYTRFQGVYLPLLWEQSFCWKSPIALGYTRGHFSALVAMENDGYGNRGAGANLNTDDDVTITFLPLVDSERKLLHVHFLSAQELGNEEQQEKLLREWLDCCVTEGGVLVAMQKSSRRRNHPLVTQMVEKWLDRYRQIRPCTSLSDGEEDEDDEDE
Procedure, shortened: as §1

[9] = target: T5, YOD1 (UniProt Q5VVQ6)
T5 sequence (whole entry): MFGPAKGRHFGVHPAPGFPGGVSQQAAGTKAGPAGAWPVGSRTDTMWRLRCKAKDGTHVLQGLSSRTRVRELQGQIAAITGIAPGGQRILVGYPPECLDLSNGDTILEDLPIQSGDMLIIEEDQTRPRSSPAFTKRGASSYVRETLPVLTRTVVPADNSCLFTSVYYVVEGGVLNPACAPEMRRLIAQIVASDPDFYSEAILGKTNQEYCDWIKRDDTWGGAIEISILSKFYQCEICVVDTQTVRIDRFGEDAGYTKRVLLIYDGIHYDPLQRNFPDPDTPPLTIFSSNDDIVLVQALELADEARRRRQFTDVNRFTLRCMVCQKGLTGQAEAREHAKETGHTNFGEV
Procedure, shortened: as §1

Measured: log2 ratio of Biotin-Ahx-Ub-VS probe labelling

Chain of UniProt O00507 (O00507 whole entry): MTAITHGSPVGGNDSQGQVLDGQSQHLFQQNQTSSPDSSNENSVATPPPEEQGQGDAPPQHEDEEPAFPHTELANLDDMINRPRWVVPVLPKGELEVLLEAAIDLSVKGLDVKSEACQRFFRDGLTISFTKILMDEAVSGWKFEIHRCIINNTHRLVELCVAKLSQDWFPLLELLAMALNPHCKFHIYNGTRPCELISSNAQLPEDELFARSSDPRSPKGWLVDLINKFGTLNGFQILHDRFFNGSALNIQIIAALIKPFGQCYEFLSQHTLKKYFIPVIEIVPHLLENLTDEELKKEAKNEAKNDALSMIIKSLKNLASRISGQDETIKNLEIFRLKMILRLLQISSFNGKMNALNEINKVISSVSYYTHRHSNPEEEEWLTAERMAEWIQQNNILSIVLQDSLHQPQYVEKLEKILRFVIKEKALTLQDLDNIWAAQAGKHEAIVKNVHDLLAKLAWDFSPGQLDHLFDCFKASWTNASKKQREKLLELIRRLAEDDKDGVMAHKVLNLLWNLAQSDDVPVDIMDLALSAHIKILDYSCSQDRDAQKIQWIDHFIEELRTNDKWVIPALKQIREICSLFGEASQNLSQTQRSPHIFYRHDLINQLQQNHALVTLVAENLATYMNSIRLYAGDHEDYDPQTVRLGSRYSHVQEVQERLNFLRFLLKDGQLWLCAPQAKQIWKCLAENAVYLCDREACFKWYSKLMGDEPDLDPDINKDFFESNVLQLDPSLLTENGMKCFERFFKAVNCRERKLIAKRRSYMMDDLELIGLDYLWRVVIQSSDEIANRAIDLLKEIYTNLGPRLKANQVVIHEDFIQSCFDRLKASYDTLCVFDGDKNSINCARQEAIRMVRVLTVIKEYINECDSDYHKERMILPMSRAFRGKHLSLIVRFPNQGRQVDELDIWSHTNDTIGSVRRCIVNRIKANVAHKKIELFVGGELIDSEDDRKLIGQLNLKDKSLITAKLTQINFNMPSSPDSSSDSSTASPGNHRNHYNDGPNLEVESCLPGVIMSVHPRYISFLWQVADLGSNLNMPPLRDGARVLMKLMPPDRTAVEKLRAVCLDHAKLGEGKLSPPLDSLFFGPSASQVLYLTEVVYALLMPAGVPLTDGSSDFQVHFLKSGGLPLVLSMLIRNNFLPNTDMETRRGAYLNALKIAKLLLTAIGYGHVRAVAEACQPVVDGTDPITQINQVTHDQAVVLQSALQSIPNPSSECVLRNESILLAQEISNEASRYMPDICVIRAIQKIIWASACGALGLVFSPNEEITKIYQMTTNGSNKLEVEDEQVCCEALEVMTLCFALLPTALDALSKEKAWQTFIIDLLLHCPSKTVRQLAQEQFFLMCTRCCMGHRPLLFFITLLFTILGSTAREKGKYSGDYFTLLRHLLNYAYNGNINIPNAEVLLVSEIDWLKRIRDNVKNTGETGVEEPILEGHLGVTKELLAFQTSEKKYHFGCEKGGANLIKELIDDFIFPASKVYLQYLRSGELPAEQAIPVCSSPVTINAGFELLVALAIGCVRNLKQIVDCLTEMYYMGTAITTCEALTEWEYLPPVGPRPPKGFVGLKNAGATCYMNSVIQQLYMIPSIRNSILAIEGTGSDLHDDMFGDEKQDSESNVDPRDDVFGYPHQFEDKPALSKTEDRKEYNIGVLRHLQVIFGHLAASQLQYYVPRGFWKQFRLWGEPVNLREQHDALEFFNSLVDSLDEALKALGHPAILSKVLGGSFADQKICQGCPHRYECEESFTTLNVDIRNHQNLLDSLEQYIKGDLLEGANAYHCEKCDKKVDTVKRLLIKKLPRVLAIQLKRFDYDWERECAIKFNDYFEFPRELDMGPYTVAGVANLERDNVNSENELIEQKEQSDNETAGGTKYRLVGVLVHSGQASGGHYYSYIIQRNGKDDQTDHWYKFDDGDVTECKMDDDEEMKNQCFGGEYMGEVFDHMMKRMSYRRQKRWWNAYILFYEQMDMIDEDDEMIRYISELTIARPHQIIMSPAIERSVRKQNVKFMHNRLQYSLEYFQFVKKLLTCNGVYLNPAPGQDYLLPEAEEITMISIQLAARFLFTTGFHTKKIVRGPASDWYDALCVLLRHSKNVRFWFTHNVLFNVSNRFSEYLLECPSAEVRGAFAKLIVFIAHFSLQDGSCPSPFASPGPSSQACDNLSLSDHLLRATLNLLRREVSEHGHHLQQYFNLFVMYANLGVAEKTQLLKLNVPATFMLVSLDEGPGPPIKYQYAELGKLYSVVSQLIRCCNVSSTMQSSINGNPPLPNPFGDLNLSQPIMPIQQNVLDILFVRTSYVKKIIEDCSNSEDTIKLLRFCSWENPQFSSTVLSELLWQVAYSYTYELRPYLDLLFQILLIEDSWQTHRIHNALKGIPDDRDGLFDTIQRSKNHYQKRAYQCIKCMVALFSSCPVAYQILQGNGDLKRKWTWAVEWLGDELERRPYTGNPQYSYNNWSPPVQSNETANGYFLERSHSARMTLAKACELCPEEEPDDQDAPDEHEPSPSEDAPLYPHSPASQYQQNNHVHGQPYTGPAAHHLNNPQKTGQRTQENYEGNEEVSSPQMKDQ
Chain of UniProt P51784 (P51784 whole entry): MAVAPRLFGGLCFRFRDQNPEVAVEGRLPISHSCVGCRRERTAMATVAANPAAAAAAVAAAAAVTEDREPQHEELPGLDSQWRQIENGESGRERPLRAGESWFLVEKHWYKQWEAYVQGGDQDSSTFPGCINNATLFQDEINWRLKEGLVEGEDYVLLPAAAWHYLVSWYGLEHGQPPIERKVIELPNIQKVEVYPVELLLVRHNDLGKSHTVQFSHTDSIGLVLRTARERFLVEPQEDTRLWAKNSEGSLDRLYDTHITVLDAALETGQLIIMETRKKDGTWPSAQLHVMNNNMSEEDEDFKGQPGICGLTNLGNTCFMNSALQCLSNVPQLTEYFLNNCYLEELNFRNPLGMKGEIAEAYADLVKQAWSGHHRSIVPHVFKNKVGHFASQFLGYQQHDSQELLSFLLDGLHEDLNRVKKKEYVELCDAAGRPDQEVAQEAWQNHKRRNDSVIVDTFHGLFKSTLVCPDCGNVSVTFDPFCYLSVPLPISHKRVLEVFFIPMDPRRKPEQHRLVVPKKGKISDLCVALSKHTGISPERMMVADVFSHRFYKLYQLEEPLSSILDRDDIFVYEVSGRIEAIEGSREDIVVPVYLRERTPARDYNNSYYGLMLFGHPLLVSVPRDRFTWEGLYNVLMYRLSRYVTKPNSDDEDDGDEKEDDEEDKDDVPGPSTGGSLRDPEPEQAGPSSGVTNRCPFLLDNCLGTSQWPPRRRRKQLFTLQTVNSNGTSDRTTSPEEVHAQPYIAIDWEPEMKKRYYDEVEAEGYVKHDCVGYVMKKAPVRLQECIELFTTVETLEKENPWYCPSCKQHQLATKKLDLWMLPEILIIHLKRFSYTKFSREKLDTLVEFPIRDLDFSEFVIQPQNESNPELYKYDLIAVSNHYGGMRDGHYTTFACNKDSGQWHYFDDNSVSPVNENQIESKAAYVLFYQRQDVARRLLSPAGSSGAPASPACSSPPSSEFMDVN
Chain of UniProt O00487 (O00487 whole entry): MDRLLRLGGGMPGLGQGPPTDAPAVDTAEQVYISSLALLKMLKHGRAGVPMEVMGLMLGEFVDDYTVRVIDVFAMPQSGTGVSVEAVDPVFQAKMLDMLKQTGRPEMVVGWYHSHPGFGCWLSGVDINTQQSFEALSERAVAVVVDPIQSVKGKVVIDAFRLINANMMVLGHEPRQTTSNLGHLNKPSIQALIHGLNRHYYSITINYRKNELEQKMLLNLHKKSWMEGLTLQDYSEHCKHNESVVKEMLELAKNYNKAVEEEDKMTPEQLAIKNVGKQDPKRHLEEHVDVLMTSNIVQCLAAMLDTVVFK

C#Cc1cccc(NC(=O)CCl)c1
active: [8] -1.01
inactive: [1] -0.146 | [2] -0.148 | [3] 0.0122 | [4] -0.102 | [5] -0.121 | [6] -0.872 | [7] -0.252 | [9] 0.0347
